Bioassay records from PubChem.
NS1 function inh: influenza NS1 inhibition; actives 0.4% (n = 270,000); Potency, µM (titrated, usually from 46.1 µM), for the others: at the top dose activity, positive = more growth; calls by dose curve; note: actives are rising curves; nearly all actives have a fitted effect of over 50% in size
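Growth recovery, yeast-based: influenza A NS1 expressed in S. cerevisiae causes slow growth, and suppressors are detected by OD600. The parent strain without NS1 is used as positive control.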
Cruzain noTriton: cruzain (T. cruzi) inhibition without detergent; purified cruzain, Z-FR-AMC fluorescence, no detergent; Potency, µM, for the others: max response, negative = inhibition, usual class: inhibitors; actives 2.3% (n = 200,000); AID 1476;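 note: plate controls were enzyme without inhibitor for no effect and buffer without enzyme for full effect; nearly all actives have a fitted effect of over 40% in size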
Target sequence (P25779 123-467 limits assumed): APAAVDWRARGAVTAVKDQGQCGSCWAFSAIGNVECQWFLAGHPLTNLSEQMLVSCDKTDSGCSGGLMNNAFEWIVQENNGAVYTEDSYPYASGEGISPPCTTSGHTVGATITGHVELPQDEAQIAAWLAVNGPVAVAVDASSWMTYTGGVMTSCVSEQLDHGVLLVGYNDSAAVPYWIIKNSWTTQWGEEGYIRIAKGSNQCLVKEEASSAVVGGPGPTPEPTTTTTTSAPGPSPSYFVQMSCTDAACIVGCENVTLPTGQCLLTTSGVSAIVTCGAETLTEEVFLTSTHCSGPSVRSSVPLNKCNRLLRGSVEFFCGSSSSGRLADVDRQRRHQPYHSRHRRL
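Purified cruzain at 1.5 nM, pre-incubated 15 min with compound at room temperature in 100 mM sodium acetate pH 5.5, 5 mM DTT, 0.00005% Triton X-100. Reaction started with 2 uM Z-FR-AMC; AMC fluorescence increase over 60 s gives rate.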
Cruzain Triton: cruzain (T. cruzi) inhibition with detergent | P25779 | AID 1478 | purified cruzain, Z-FR-AMC fluorescence, 0.01% Triton | actives 0.43% (n = 200,000) | Potency, µM, for the others: max response, negative = inhibition, usual class: inhibitors;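 note: plate controls were neutral wells for no effect and buffer without enzyme for full effect; nearly all actives have a fitted effect of over 40% in size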
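Compounds were screened in titration against cruzain (1.5 nM) with 0.01% Triton X-100 to counter colloidal aggregation. Activity was the AMC fluorescence increase over 60 s after adding 2 uM Z-FR-AMC at pH 5.5.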
The depositor's hits bear a star; u = inconclusive; x = no result given; ! = not confirmed by another sample. The entries come from a sample that favours hits as a whole. Unless noted, calls come from the whole dose curve; as a rule, active = well fitted curve in the direction sought with a large enough effect; inconclusive = small, poorly fitted or top-dose-only effect, or another doubt; inactive = no such curve, though single readings can be large; an effect the other way counts as inactive or inconclusive. Potency is the fitted concentration of half-maximal effect.

SMILES	NS1 function inh	Cruzain noTriton	Cruzain Triton
Cc1nccc2c1[nH]c1ccccc12	-10%	40µM*!	u
Cc1cc(NC(=O)/C=C/c2cccc(F)c2)n(-c2nc3ccccc3[nH]2)n1	20%	-5%	-5%
CCc1ccc(NCc2cc3cc4c(cc3n(CC(=O)Nc3cccc(OC)c3)c2=O)OCO4)cc1	x	25µM*	-5%
CCOC(=O)C(NC(=O)NC1CCCCC1)(c1ccccc1)C(F)(F)F (stereo not drawn)	-2%	3.2µM*	3%
Clc1nnc(N/N=C/c2ccccc2)c2ccccc12	-10%	4%	-7%
CCN(C(=O)C1CCC(CNS(=O)(=O)c2cccc3nsnc23)CC1)c1cccc(C)c1 (stereo not drawn)	x	15%	-3%
Cc1ccc(NC(=O)Cn2c(=O)n(Cc3ccc(F)cc3)c(=O)c3cccnc32)cc1C	x	-3%	-1%
COC(=O)c1sc(-c2ccccc2)cc1NC(=O)c1ccc(F)cc1	-4%	10µM*	-3%
CCCCN(Cc1cc2cc(C)ccc2[nH]c1=O)C(=O)c1cccc(Cl)c1	x	-1%	-1%
Cc1cc(C(=O)NCc2ccccc2Cl)c2c(C)nn(-c3ccccc3)c2n1	x	2%	-1%
Cc1cc(C)nc(NN2C(=O)/C(=C/c3ccccc3)SC2=S)n1	4%	-29%	-7%
N#Cc1c(NC(=O)CSc2nnc(-c3ccccc3O)n2-c2ccccc2)sc2c1CCCC2	6%	4µM*	3%
Cc1cc(C)c(C(=O)Nc2ccccc2)c(SCC(=O)Nc2ccc(Br)cc2C)n1	x	5%	0%
Cc1ccc(S(=O)(=O)N(C)Cc2ccc(C(=O)N/N=C/c3ccc(OC(F)F)cc3)cc2)cc1	6%	10µM*	-1%
Cn1cc(/C=C2\SC(=S)N(NC(=O)c3ccccc3Cl)C2=O)c2ccccc21	1%	10µM*	-3%
COc1ccc(/C=C/c2nc(C#N)c(NCCc3ccccc3)o2)cc1OC	x	u	-25%
O=C(COC(=O)CNC(=O)c1ccc(Cl)cc1)Nc1ccc2c(c1)OCCO2	19%	10µM*	14µM*
CCc1c(O)nc(SCC(=O)Nc2ccc3c(c2)CCC3)[nH]c1=O	u	-12%	1%
Cc1csc(NC(=O)CCn2c(=O)oc3ccccc32)n1	4%	-7%	-1%
COc1ccc(/C=C/c2nnc(NC(=O)CC(C)C)s2)cc1	-1%	x	x
CCn1c2ccccc2c2cc(NC(=O)c3cccc([N+](=O)[O-])c3)ccc21	4%	-4%	4%
Cc1cc(C)c(C#N)c(SCc2nnc(-c3ccccc3)o2)n1	-34%	4%	-5%
COc1ccc2[nH]c(=O)c(CN(Cc3cccs3)Cc3nnnn3Cc3ccccc3)cc2c1	3%	3%	-1%
COc1ccc(CNS(=O)(=O)c2ccc(N3CCCCS3(=O)=O)cc2)cc1	x	6%	0%
CCOc1ccc2nc(NC(=O)c3cccc(-c4cc5ccccc5oc4=O)c3)sc2c1	14%	13µM*	-2%
SMILES	NS1 function inh	Cruzain noTriton	Cruzain Triton
O=C(Oc1ccc(NC2=C(Cl)C(=O)c3ccccc3C2=O)cc1)c1ccc([N+](=O)[O-])cc1	6%	13µM*	-3%
CCCCc1ccc(C(=O)N/C(=C\c2ccc(C)cc2)C(=O)NC2CCCCC2)cc1	x	2%	0%
CCc1ccc(-n2c(=O)c3cccnc3n2CC(=O)Nc2cc(F)ccc2F)cc1	x	-9%	-7%
CCCCNc1oc(-c2ccc(OC)cc2)nc1S(=O)(=O)c1ccccc1	-5%	u	28µM*
CCc1ccc2c(c1)C(c1ccc([N+](=O)[O-])cc1)=NNC(c1ccc(Br)cc1)=N2	8%	10µM*	-4%
CC(O)COC(C)(C)C (stereo not drawn)	x	-3%	3%
CC(C)Nc1oc(-c2ccccc2)nc1-c1cccc2ccccc12	x	-2%	4%
Clc1ccc(/C=C/c2nc3ccccc3[nH]2)c(Cl)c1	-165%	u	-7%
COc1ccc(-c2noc(-c3ccc(NC4CCCCC4)c([N+](=O)[O-])c3)n2)cc1OC	x	21%	-4%
Cc1cc([N+](=O)[O-])cc(C)c1OCC(=O)N/N=C/c1ccc(OC(=O)c2ccccc2)cc1	-16%	13µM*	-4%
O=C(Oc1ccc(N(Cc2cccs2)C2=NS(=O)(=O)c3ccccc32)cc1)c1ccco1	-36%	-29%	-9%
Cc1cccc2cc(C(c3nnnn3CC3CCCO3)N3CCc4ccccc4C3)c(=O)[nH]c12 (stereo not drawn)	-4%	8%	-2%
O=C(Nc1ccc(F)c(Cl)c1)c1cc(S(=O)(=O)N2CCCc3ccccc32)ccc1F	x	u	2%
O=C(Cn1c(=O)n(Cc2ccc(C(=O)NCc3ccc4c(c3)OCO4)cc2)c(=O)c2ccccc21)Nc1cccc(Cl)c1	x	4µM*	-1%
CCCCC(CC)COCCCN (stereo not drawn)	x	-3%	0%
Cc1ccccc1C(=O)Nc1ccccc1C(=O)OCc1cc(=O)n2ccsc2n1	x	18%	0%
CC(=O)OCc1nc2ccccc2s1	19%	-7%	2%
Cc1cc(/C=C2\SC(=S)NC2=O)c(C)n1C1CC1	-28%	16µM*	0%
COc1ccc(OC)c(NC(=O)c2nc(SCc3ccccc3F)ncc2Cl)c1	x	15%	3%
Cc1cnc(CNc2cc(-c3ccoc3)ncn2)cn1	x	23%	0%
Cc1nnc(SCc2nc3ccccc3s2)n1-c1ccccc1	9%	20µM*	-2%
Cc1ccc(Oc2c(C(F)(F)F)oc3cc(OCC(=O)NC4CCCCC4)ccc3c2=O)cc1	x	-1%	-1%
COC(=O)/C=C1\SC(=NC(=O)c2cccc(Cl)c2)NC1=O	12%	-12%	14µM*
Cc1ccccc1CNC(=O)Cn1ccc2cc(S(=O)(=O)N3CCCCC3)ccc21	x	-25%	-4%
O=C1CN(C(=O)c2ccc(S(=O)(=O)N3CCCC3)cc2)C(c2ccc(F)cc2)c2cc(F)ccc2N1 (stereo not drawn)	x	3%	-2%
SMILES	NS1 function inh	Cruzain noTriton	Cruzain Triton
CCOc1ccc(N2CC(=O)N(c3ccc(OCC)cc3)CC2=O)cc1	2%	-9%	1%
O=C(Nc1nc(-c2ccccc2)cs1)C1CCCCN1S(=O)(=O)c1ccccc1 (stereo not drawn)	-16%	u	-11%
CC1CN=C(Nc2cccc3ccccc23)S1 (stereo not drawn)	-14%	0%	-3%
CC(=O)c1cc(-c2ccccc2)n(CC(=O)NCc2ccccc2C)c1C	x	3%	1%
COc1ccc(NC(=O)C(CC(C)C)NC(=O)C2CCCCC2)cc1 (stereo not drawn)	x	3%	-2%
C(=N\Nc1nccc(-c2cccnc2)n1)/c1ccccc1	-40%	x	x
Cc1ccc(S(=O)(=O)NC(=O)c2ccc(-c3ccc(C)c4ccccc34)o2)cc1	-4%	8%	25µM*
CCc1ccc(NC(=O)C2CCN(c3nn4c(=O)cc(C)nc4s3)CC2)cc1	x	-3%	-2%
Cc1oc2c(cc(NS(=O)(=O)c3ccc(C(C)C)cc3)c3ccccc32)c1C(=O)O	22%	19%	u
O=C(OCC1CCCO1)c1ccc2c(c1)N(Cc1ccccc1F)C(=O)c1ccccc1S2(=O)=O (stereo not drawn)	x	12%	-3%
C=CCC(CC=C)(CNC(=O)C(=O)Nc1ccc(Br)cc1)c1ccc(OC)c(OC)c1	x	-3%	-2%
N[C@@H](Cc1cc(-c2ccc(Cl)cc2Cl)cc(CP(=O)(O)O)c1O)C(=O)O	x	0%	2%
C=CCSc1nc2c(N)ncnc2n1[C@@H]1O[C@H](CO)[C@@H](O)[C@@H]1O	0%	6%	2%
Cc1ccc(NC(=O)Cn2c(=O)n(CCCCC(=O)NCc3ccc4c(c3)OCO4)c(=O)c3ccccc32)cc1	x	8%	-3%
Cc1cc(Cl)c(OCCCN(C)C)c(Br)c1	4%	5µM*	0%
